In PubChem BioAssay AID1159580 (chemical genetic matrix, 2015):
In all, about 5,500 compounds went through this assay and about 2,000 (36%) were called active. Not shown: some 18% with an inconclusive outcome. Rule as the data show it: active = normalized growth mostly below about 0.91 (no sharp cut-off); inconclusive = no clear call, values can overlap the other calls; inactive = mostly above about 0.92. This is one part of the list.

Assay: chemical genetic growth profiling, strain panel (AID 1159580);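 also: tested at 20 µM; growth read once vehicle control cultures reached saturation at 30 °C; 1 = growth at the plate median or of vehicle wells; lower values mean less growth of the strain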
Conditions: S. cerevisiae deletion strains, growth OD

Measured: normalized growth

CNCC[C@H](Oc1ccc(C(F)(F)F)cc1)c1ccccc1
inactive: locus YAL040C, strain CLN3, stronger effect = lower value 0.981 | locus YCL061C, strain MRC1 (second series), stronger effect = lower value 0.985 | locus YDR150W, strain NUM1, stronger effect = lower value 0.993 | locus YDR363W, strain ESC2, stronger effect = lower value 1.01 | locus YER002W, strain NOP16, stronger effect = lower value 1.01 | locus YGR078C, strain PAC10, stronger effect = lower value 0.969 | locus YMR263W, strain SAP30, stronger effect = lower value 0.997 | locus YNL128W, strain TEP1, stronger effect = lower value 1.01 | locus YNL153C, strain GIM3, stronger effect = lower value 0.886 | locus YNL175C, strain NOP13, stronger effect = lower value 1 | locus YNL197C, strain WHI3, stronger effect = lower value 0.988 | locus YNL224C, strain SQS1, stronger effect = lower value 1 | locus YOR083W, strain WHI5 (second series), stronger effect = lower value 0.874 | locus YPL241C, strain CIN2, stronger effect = lower value 0.982
